Inconclusive results are not listed. Active and inactive are the calls of the source. The call rests on the fitted dose curve; in most records, active means well fitted curve in the direction sought with a large enough effect; inconclusive means small, poorly fitted or top-dose-only effect, or another doubt; inactive means no such curve, though single readings can be large; an effect the other way counts as inactive or inconclusive.
Key:
[1] = qHTS of pediatric cancer cell lines to identify multiple opportunities for drug repurposing: Primary screen for SK-N-MC cells (AID 1347093); further: potency means the concentration at half of the fitted maximal effect;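 on activity change, negative = cytotoxic: series mostly up to about 46 µM; plate controls were DMSO neutral control for no effect and bortezomib for full effect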
How it was run: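 Metabolically active cells were quantified by ATP-dependent luminescence (CellTiter-Glo, 15 min at room temperature) following 48 h treatment. Cells had been plated at 500-1,000 per well and settled for 5 h beforehand.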

[2] = qHTS of pediatric cancer cell lines to identify multiple opportunities for drug repurposing: Primary screen for BT-37 cells (AID 1347094);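 further: series mostly up to about 57 µM; plate controls were DMSO for no effect and bortezomib for full effect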
How it was run: (§1)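 Primary screen of approved and investigational compounds on cells in growth media at 37 degrees C, 5% CO2. MIPE set at 11-point and NPC set at 8-point dilutions; viability scored by ATP-based luminescence at 48 hours.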

[3] = qHTS of pediatric cancer cell lines to identify multiple opportunities for drug repurposing: Primary screen for NB-EBc1 cells (AID 1347095);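 further: plate controls were DMSO neutral control for no effect and bortezomib for full effect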
How it was run: as §1

[4] = qHTS of pediatric cancer cell lines to identify multiple opportunities for drug repurposing: Primary screen for U-2 OS cells (AID 1347096);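 further: plate controls were DMSO wells for no effect and bortezomib positive control wells for full effect; nearly all actives have a fitted effect of over 50% in size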
How it was run: (§2)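 Cells (500-1,000/well) in growth media were settled 5 h at 37 degrees C, then given compounds for 48 h. Viability was read as CellTiter-Glo luminescence. Primary runs used MIPE at 11 points (0.78 nM-46 µM) and NPC at 8 points (0.59 nM-46 µM); follow-ups used 11 points.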

[5] = qHTS of pediatric cancer cell lines to identify multiple opportunities for drug repurposing: Primary screen for Saos-2 cells (AID 1347097); further: on the % scale 0 is the no-effect control and ±100 the full control effect; nearly all actives have a fitted effect of over 40% in size
How it was run: as §1

[6] = qHTS of pediatric cancer cell lines to identify multiple opportunities for drug repurposing: Primary screen for SK-N-SH cells (AID 1347098);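 further: DMSO served as neutral control and bortezomib at 2.3 µM as positive control; on the % scale 0 is the no-effect control and ±100 the full control effect; nearly all actives have a fitted effect of over 65% in size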
How it was run: (§3)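 Cells (500-1,000/well) rested 5 h, then received compounds for 48 h; metabolically active cells were measured by CellTiter-Glo luminescence. Final concentrations spanned up to 46 µM (MIPE, 11-point) or 0.59 nM-46 µM (NPC, 8-point) in primary screens, 11-point in follow-ups.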

[7] = qHTS of pediatric cancer cell lines to identify multiple opportunities for drug repurposing: Primary screen for NB1643 cells (AID 1347099);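 further: plate controls were DMSO neutral control for no effect and bortezomib positive control for full effect; nearly all actives have a fitted effect of over 50% in size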
How it was run: as §1

[8] = qHTS of pediatric cancer cell lines to identify multiple opportunities for drug repurposing: Primary screen for LAN-5 cells (AID 1347100);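 further: plate controls were DMSO neutral control for no effect and bortezomib positive control for full effect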
How it was run: as §2

[9] = qHTS of pediatric cancer cell lines to identify multiple opportunities for drug repurposing: Primary screen for BT-12 cells (AID 1347101);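 further: plate controls were DMSO for no effect and bortezomib positive control for full effect; nearly all actives have a fitted effect of over 25% in size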
How it was run: as §3

[10] = qHTS of pediatric cancer cell lines to identify multiple opportunities for drug repurposing: Primary screen for Rh18 cells (AID 1347102); further: on the % scale 0 is the no-effect control and ±100 the full control effect; nearly all actives have a fitted effect of over 65% in size
How it was run: as §2

CN1[C@@H]2CC[C@H]1CC(OC(=O)C(O)c1ccccc1)C2 (stereo partly specified)
inactive: Potency [1] | Potency [2] | Potency [3] | Potency [4] | Potency [5] | Potency [6] | Potency [7] | Potency [8] | Potency [9]

Cc1c(O)cccc1C(=O)N[C@@H](CSc1ccccc1)[C@H](O)CN1C[C@H]2CCCC[C@H]2C[C@H]1C(=O)NC(C)(C)C
active: Potency [1] 26.6 µM

NC(CSCC(=O)O)C(=O)O (stereo unspecified)
inactive: Potency [1] | Potency [2] | Potency [3] | Potency [4] | Potency [5] | Potency [6] | Potency [7] | Potency [8] | Potency [9]

O=C1O[C@H](CO)[C@@H](O)[C@H](O)[C@H]1O
inactive: Potency [1] | Potency [2] | Potency [3] | Potency [4] | Potency [5] | Potency [6] | Potency [7] | Potency [8] | Potency [9]

O=c1cc[nH]c(=O)[nH]1
inactive: Potency [1] | Potency [2] | Potency [3] | Potency [4] | Potency [5] | Potency [6] | Potency [7] | Potency [8] | Potency [9] | Potency [10]

OCC(CO)N[C@H]1C[C@](O)(CO)[C@@H](O)[C@H](O)[C@H]1O
inactive: Potency [1] | Potency [2] | Potency [3] | Potency [4] | Potency [5] | Potency [6] | Potency [7] | Potency [8] | Potency [9] | Potency [10]

CCN(CC)C(=O)Nc1ccc(OCC(O)CNC(C)(C)C)c(C(C)=O)c1 (stereo unspecified)
inactive: Potency [1] | Potency [2] | Potency [3] | Potency [4] | Potency [5] | Potency [6] | Potency [7] | Potency [8] | Potency [9] | Potency [10]

Nc1ccc(S(=O)(=O)Nc2nccs2)cc1
inactive: Potency [1] | Potency [2] | Potency [3] | Potency [4] | Potency [5] | Potency [6] | Potency [7] | Potency [8] | Potency [9] | Potency [10]

CCOC(=O)c1ccc(O)cc1
inactive: Potency [1] | Potency [2] | Potency [3] | Potency [4] | Potency [5] | Potency [6] | Potency [7] | Potency [8] | Potency [9] | Potency [10]

Cc1cc(O)cc2c1O[C@](C)(CCC[C@H](C)CCC[C@H](C)CCCC(C)C)CC2
inactive: Potency [1] | Potency [2] | Potency [3] | Potency [4] | Potency [5] | Potency [6] | Potency [7] | Potency [8] | Potency [9] | Potency [10]

C[C@@H]1CC[C@@]2(OC1)O[C@H]1C[C@H]3[C@@H]4CC[C@H]5C[C@@H](O)CC[C@]5(C)[C@H]4CC(=O)[C@]3(C)[C@H]1[C@@H]2C
inactive: activity change, negative = cytotoxic [1] 6.15% [at 4.84 µM] | activity change, negative = cytotoxic [2] 3.33% [at 6.03 µM] | activity change, negative = cytotoxic [3] 21.8% [at 4.84 µM] | activity change, negative = cytotoxic [4] 8.89% [at 4.84 µM] | activity change, negative = cytotoxic [5] -14.3% [at 4.84 µM] | activity change, negative = cytotoxic [6] -10.6% [at 6 µM] | activity change, negative = cytotoxic [7] 31.5% [at 4.84 µM] | activity change, negative = cytotoxic [8] -6.9% [at 4.84 µM] | activity change, negative = cytotoxic [9] 6.34% [at 6.03 µM] | activity change, negative = cytotoxic [10] 11.3% [at 4.84 µM]

O=C1c2c(O)cccc2Cc2cccc(O)c21
inactive: Potency [1] | Potency [2] | Potency [3] | Potency [4] | Potency [5] | Potency [6] | Potency [7] | Potency [8] | Potency [9]

CCOC(CN1CCN(CC(C)C(=O)c2ccccc2)CC1)c1ccccc1 (stereo unspecified)
inactive: Potency [1] | Potency [2] | Potency [3] | Potency [4] | Potency [5] | Potency [6] | Potency [7] | Potency [8] | Potency [9] | Potency [10]

Cc1ncc([N+](=O)[O-])n1CC(O)CCl (stereo unspecified)
inactive: Potency [1] | Potency [2] | Potency [3] | Potency [4] | Potency [5] | Potency [6] | Potency [7] | Potency [8] | Potency [9] | Potency [10]

C[C@H](N)[C@H](O)c1cccc(O)c1
inactive: Potency [1] | Potency [2] | Potency [3] | Potency [4] | Potency [5] | Potency [6] | Potency [7] | Potency [8] | Potency [9]

Cc1cc2nc3c(=O)[nH]c(=O)nc-3n(C[C@H](O)[C@H](O)[C@H](O)CO)c2cc1C
inactive: Potency [1] | Potency [2] | Potency [3] | Potency [4] | Potency [5] | Potency [6] | Potency [7] | Potency [8] | Potency [9] | Potency [10]

Nc1ccc(S(=O)(=O)Nc2ccccc2)cc1
inactive: Potency [1] | Potency [2] | Potency [3] | Potency [4] | Potency [5] | Potency [6] | Potency [7] | Potency [8] | Potency [9] | Potency [10]

CC(=O)CCC(=O)O
inactive: Potency [1] | Potency [2] | Potency [3] | Potency [4] | Potency [5] | Potency [6] | Potency [7] | Potency [8] | Potency [9] | Potency [10]

Cc1cc2c(cc1S(N)(=O)=O)S(=O)(=O)CCC2
inactive: Potency [1] | Potency [2] | Potency [3] | Potency [4] | Potency [5] | Potency [6] | Potency [7] | Potency [8] | Potency [9] | Potency [10]

O=c1cc(CO)occ1O
inactive: Potency [1] | Potency [2] | Potency [3] | Potency [4] | Potency [5] | Potency [6] | Potency [7] | Potency [8] | Potency [9] | Potency [10]

CCCCc1ncc(/C=C(\Cc2cccs2)C(=O)O)n1Cc1ccc(C(=O)O)cc1
inactive: Potency [1] | Potency [2] | Potency [3] | Potency [4] | Potency [5] | Potency [6] | Potency [7] | Potency [8] | Potency [9] | Potency [10]

COc1ccc2[nH]c(S(=O)Cc3ncc(C)c(OC)c3C)nc2n1 (stereo unspecified)
inactive: Potency [1] | Potency [2] | Potency [3] | Potency [4] | Potency [5] | Potency [6] | Potency [7] | Potency [8] | Potency [9] | Potency [10]

— PubChem BioAssay (NCATS)
